In PubChem BioAssay (Tox21):
“And” between values parts separate entries of the source, which are not always exact repeats. Equal entries are not always repeated. Results filed as inconclusive are left out. A call without a number means that no potency is given here. Where a structure was tested more than once in an assay, its records may differ in their call. The source made the active and inactive calls. The call rests on the fitted dose curve.

assay: qHTS assay to identify small molecule antagonists of the sonic hedgehog signaling (Shh) pathway (AID 1259369); conditions: NIH/3T3 Gli1-Luc reporter, Shh antagonist, luminescence 24 h; series mostly up to 92.4 µM; activity change, negative = inhibition: at the top concentration; further: nearly all actives have a fitted effect of over 45% in size
Text: U.S. Tox21 Program National Center for Advancing Translational Sciences [NCATS] NIH Chemical Genomics Center [NCGC] U.S. Environmental Protection Agency [EPA] National Institutes of Environmental Health Sciences [NIEHS] National Toxicology Program [NTP] U.S. Food and Drug Administration [FDA] Tox21 Assay Overview: The sonic hedgehog (Shh) pathway is essential for normal embryonic development. Dysregulation of the Shh pathway can cause severe developmental defects in organs. Therefore chemicals that interfere with the pathway are potential developmental toxicants. A cell line designated 3T3Gli1-Luc (DMB/OARSA/CFSAN/FDA, Laurel, MD), a NIH/3T3 derived clone containing stably integrated Gli1-Luc reporter is used to detect chemical interference of the Shh pathway, by changes in the expression of the firefly Luc gene under the control of the Gli1 transcriptional response element. This cell line was used to screen Tox21 libraries for identifying and prioritizing the potential developmental toxicants that interfere Shh pathway. Conditioned medium-stimulated mode was used to screen for chemicals inhibiting Shh signaling.
Tox21 Assay Protocol Summary: 3T3 Gli1-Luc cells were dispensed at 2,000 per well in 5uL of culture medium into white solid bottom 1536-well plates (Greiner Bio-One, Monroe, NC) using a Multidrop Combi (Thermo Scientific, Waltham, MA) dispenser. The assay plates were incubated at 37 C and 5% CO2 for 4hr, and then 23nL of compounds dissolved in DMSO and positive control were transferred using a Pintool station (Wako, San Diego, CA). The compound transfer was followed by the addition of 1ul conditioned medium or assay buffer using two separate tips of Flying Reagent Dispenser (FRD, Aurora Discovery, San Diego, CA). The assay plates were incubated at 37C and 5% CO2 for 24hr. For luciferase read, 4uL of Amplite Luciferase reporter gene assay reagent (AAT Bioquest, Inc. Sunnyvale, CA) was added to each well of the assay plates using FRD and incubated at room temperature for 30min. The luminescence signal was measured using a ViewLux plate reader (Perkin Elmer, Shelton, CT).
Potency means the concentration at half of the fitted maximal effect.

| Structure (SMILES) | Potency | activity change, negative = inhibition |
| --- | --- | --- |
| O=Cc1ccccc1O | inactive | – |
| CCCCOCCOCCOCCO | – | -12.2% [at 42.5 µM] (inactive) |
| CC(C)(C)NC(=O)[C@H]1CC[C@H]2[C@@H]3CC[C@H]4NC(=O)C=C[C@]4(C)[C@H]3CC[C@]12C | 2.7 µM (active) and inactive | – |
| CC(C)=CCCC(C)CCO (stereo not given) | – | 3.11% (inactive) |
| COc1c(Cl)c(Cl)c(Cl)c(Cl)c1Cl | inactive | – |
| Cc1c(C(N)=O)cc([N+](=O)[O-])cc1[N+](=O)[O-] | inactive | – |
| c1ccc2cc(Nc3ccc(Nc4ccc5ccccc5c4)cc3)ccc2c1 | inactive | – |
| O=C(O)c1ccccc1Nc1cccc(C(F)(F)F)c1 | inactive | – |
| Cn1cnc([N+](=O)[O-])c1Sc1ncnc2nc[nH]c12 | 30.4 µM (active) | – |
| Nc1ccccc1N | inactive and 30.6 µM (active) | – |
| O=C(c1ccc(OCCN2CCCCC2)cc1)c1c(-c2ccc(O)cc2)sc2cc(O)ccc12 | 4.86 µM (active) and 2.73 µM (active) and 8.41 µM (active) | – |
| Nc1ccc(S(=O)(=O)Nc2cnc3ccccc3n2)cc1 | inactive | – |
| Nc1ccc(Cl)cc1Cl | inactive | – |
| O=C1c2cccc(O)c2C(=O)c2c(O)cccc21 | – | -15.4% (inactive) |
| c1cc(-c2ccncc2)ccn1 | inactive | – |
| NNc1ccc(C(=O)O)cc1 | inactive | – |
| CCC(C)CO (stereo not given) | inactive | – |
| CC(C)OB(OC(C)C)OC(C)C | inactive | – |
| CCCCC(CC)COP(=O)(OCC(CC)CCCC)OCC(CC)CCCC (stereo not given) | inactive | – |
| O=S(=O)(O)c1ccc(O)cc1 | inactive | – |

| Structure (SMILES) | Potency | activity change, negative = inhibition |
| --- | --- | --- |
| Nc1ccc(Nc2ccccc2)cc1 | 4.8 µM (active) and 1.72 µM (active) and 4.33 µM (active) | – |
| O=C(Nc1ccc(Cl)cc1)Nc1ccc(Cl)c(Cl)c1 | 12.1 µM (active) and inactive | – |
| Clc1nc(Cl)c(Cl)c(Cl)c1Cl | inactive | – |
| Cc1ccc(C(=O)c2cc(O)c(O)c([N+](=O)[O-])c2)cc1 | 24.3 µM (active) | – |
| CC(C)CC(C)(O)C#CC(C)(O)CC(C)C (stereo not given) | 9.49 µM (active) and inactive | – |
| NC=O | inactive | – |
| c1cc(N(CC2CO2)CC2CO2)ccc1OCC1CO1 (stereo not given) | 3.44 µM (active) and 9.69 µM (active) | – |
| Nc1ncnc2nc[nH]c12 | inactive | – |
| Cc1ccc2c(n1)Oc1ccc(C(C)C(=O)OCC(=O)N(C)C)cc1C2 (stereo not given) | inactive | – |
| O=C(c1ccccc1)c1ccc(O)cc1O | 27.8 µM (active) | – |
| CC(C)=CCC/C(C)=C\CO | inactive | – |
| OC(CCl)CCl | inactive | – |
| CN(C)c1nc(N(C)C)nc(N(C)C)n1 | – | 21.3% [at 42.5 µM] (inactive) |
| Cc1ccc(C)c(O)c1C | inactive | – |
| C[Si](C)(C)O[Si](C)(C)C | inactive | – |
| COc1ccc(C(=O)CC(=O)c2ccc(C(C)(C)C)cc2)cc1 | – | 6.57% [at 42.5 µM] (inactive) |
| CCCCOCCOCCO | inactive | – |
| COC(=O)CCC(=O)OC | inactive | – |
| C[C@]12CCC(=O)C=C1CC[C@@H]1[C@@H]2C(=O)C[C@@]2(C)[C@H]1CC[C@]2(O)C(=O)CO | 54.5 µM (active) and inactive | – |
| CC(C)Oc1ccc2c(=O)c(-c3ccccc3)coc2c1 | inactive | – |
